These results are taken from PubChem BioAssay (Tox21).

Results filed as inconclusive are left out. Active and inactive are the calls of the source. The call rests on the fitted dose curve; in most records, active means well fitted activation curve with a large enough effect in the repeat runs; inconclusive means weak or mixed curves; inactive means no such curve, though single readings can be large or run the other way.
On the % scale 0 is the no-effect control and ±100 the full control effect; potency means the concentration at half of the fitted maximal effect.

This assay addresses Nuclear receptor subfamily 1 group I member 2 (Homo sapiens) (UniProt O75469). The assay can be described thus: CYP3A4 induction through human pregnane X receptor (PXR) by small molecules, qHTS assay (AID 1346984). Further: nearly all actives have a fitted effect of over 40% in size. To be noted: DPX-2 HepG2 PXR, CYP3A4-luciferin luminescence, 24 h; series mostly up to 46.1 µM; activation: at the top concentration. An excerpt:
National Center for Advancing Translational Sciences [NCATS]
NIH Chemical Genomics Center [NCGC]
U.S. Environmental Protection Agency [EPA]
National Institutes of Environmental Health Sciences [NIEHS]
National Toxicology Program [NTP]
The Pregnane X receptor (PXR), a ligand activated nuclear receptor plays a critical role in the regulation of genes involved in drug metabolism and transporters. Activation of PXR is responsible for unwanted adverse drug reactions. PXR binds xenobiotics and when compounds interact with PXR enhances the expression of CYP3A genes. Identifying the compounds with the potential for PXR activation and CYP3A4 induction can be of importance in improving the efficacy of drugs with less toxicity and avoiding drug-drug interactions.
DPX-2 (Puracyp, Inc.) cell lines, used for screening against human PXR activation has HepG2 cells co-transfected with a PXR response element and a luciferase construct containing CYP3A4 promoter. Increase in luciferase activity can be used to identify the compounds that cause the induction of CYP3A4.
DPX-2 cells were dispensed at 2,000 cells per well in 5uL of assay medium into white, solid-bottom 1536-well plates using a Multidrop Combi dispenser (Thermo Scientific). The assay plates were incubated at 37C for 5hr before transferring 23nL of test compounds dissolved in DMSO and positive control via Pintool station (Wako). The assay plates were incubated at 37C for 24hr. After 24hr compound treatment, 1uL of 3uM (final concentration) P450 substrate (P450-Glo CYP3A4 screening system with Luciferin-IPA, Promega) was added by a Flying Reagent Dispenser (FRD, Aurora Discovery). The assay plates were incubated for 3hr at 37C. Then 5ul One-Glo assay reagent (Promega) was added to each plate by an FRD and following 30 min incubation at room temperature, luciferase activity was quantified on a ViewLux plate reader (Perkin Elmer).
(In qHTS, concentration-response curves come from the screen itself.)
Consider `CC(=O)[C@H]1CC[C@H]2[C@@H]3CC[C@@H]4C[C@H](O)CC[C@]4(C)[C@H]3CC[C@]12C`, for which the “activation” value is -1.22% (inactive).

Regarding `C=C[C@H]1CN2CC[C@H]1C[C@H]2[C@H](OC(=O)OCC)c1ccnc2ccc(OC)cc12`, the “activation” value was -0.253% (inactive).

With `CC(=O)Oc1ccc2c3c1O[C@H]1[C@@H](OC(C)=O)C=C[C@H]4[C@@H](C2)N(C)CC[C@@]341`, the “activation” value was -3.03% (inactive).

Take `COC(=O)[C@@H]1[C@H]2CC[C@@H](C[C@H]1OC(=O)c1ccccc1)N2C`: the “activation” value is 1.87% (inactive).

On to `O=C1C=C2C=C[C@@H]3C[C@@]2(O1)[C@H]1CCCCN31`, for which the “activation” value was -19.9% (inactive).

For the compound `C[C@]12CC[C@H](OS(=O)(=O)O)CC1=CC[C@@H]1[C@@H]2CC[C@]2(C)C(=O)CC[C@@H]12`, the “activation” value is -7.52% (inactive).

In the case of `C=CC[C@]1(O)CC[C@H]2[C@@H]3CCC4=CCCC[C@@H]4[C@H]3CC[C@@]21C`, the “activation” value is -14% (inactive).

Regarding `O=c1[nH]cc(N(CCCl)CCCl)c(=O)[nH]1`, the “activation” value was -2.2% (inactive).

As for `COC(COC(N)=O)C1=C(N2CC2)C(=O)C(C)=C(N2CC2)C1=O` (stereo not given), the “activation” value is -16.4% (inactive).

Consider `OC[C@@H](O)[C@H]1O[C@@H]2O[C@@H](C(Cl)(Cl)Cl)O[C@@H]2[C@H]1O`, for which the “activation” value is -14.1% (inactive).

For `[S]=[Sb](=[S])[S][Sb](=[S])=[S]`, the “activation” value was 13.9% (inactive).

Regarding `C=CCN1CC[C@]23c4c5ccc(O)c4O[C@H]2[C@@H](O)C=C[C@H]3[C@H]1C5`, the “activation” value is 17.8% (inactive).

Take `C[C@H]1CC[C@]2(NC1)O[C@H]1C[C@H]3[C@@H]4CC[C@H]5C[C@@H](O)CC[C@]5(C)[C@H]4CC[C@]3(C)[C@H]1[C@@H]2C`: the “activation” value was -0.101% (inactive).

For `C[C@@H]([C@H](O)c1ccccc1)N(C)C`, the “activation” value is -7.42% (inactive).

On to `CN1C(=O)CC(=O)N(c2ccccc2)c2cc(Cl)ccc21`, for which the “activation” value is 4.3% (inactive).

With `C[N+]1(C)CCCCC1COC(=O)C(O)(c1ccccc1)c1ccccc1` (stereo not given), the “activation” value was -1.05% (inactive).

Turning to `[2H]C([2H])([2H])[C@H](N)Cc1ccccc1`, the “activation” value is 0.62% (inactive).

For `CN1CCCC(=C(c2cccs2)c2cccs2)C1`, the “activation” value was 23.4% (inactive).

Regarding `Clc1ccc2c(c1)C(c1ccccc1)=NCc1nncn1-2`, the “activation” value is -2.49% (inactive).

Take `O=C1CCCCC1CN1CCCCC1` (stereo not given): the “activation” value was -0.913% (inactive).

`C[C@]12N[C@H](Cc3ccccc31)c1ccccc12`: the “activation” value was 20.7% (inactive).

As for `O=C1CCO1`, the “activation” value was -0.733% (inactive).

In the case of `NCC(O)c1cccc(O)c1` (stereo not given), the “activation” value was -2.15% (inactive).

Take `CCCCCc1cc(O)c2c(c1)OC(C)(C)[C@@H]1CCC(C)=C[C@@H]21`: the “activation” value was 2.75% (inactive).

In the case of `CC(=O)O[C@H]1CC[C@H]2[C@@H]3CCC4=CC(=O)CCC4=C3C=C[C@]12C`, the “activation” value is -3.83% (inactive).

Take `CC(C)(O)[C@@H]1[C@H]2OC(=O)[C@@H]1[C@]1(O)C[C@H]3O[C@]34C(=O)O[C@H]2[C@]14C`: the “activation” value is -8.23% (inactive).

Consider `C[N+]1([O-])[C@@H]2CC[C@H]1CC(OC(=O)C(CO)c1ccccc1)C2` (stereo not given in full), for which the Potency entry is “inactive”.

Turning to `C#CC(C)(O)CC` (stereo not given), the “activation” value is -7.43% (inactive).

Take `CCCC(=O)OC(C(Cl)(Cl)Cl)P(=O)(OC)OC` (stereo not given): the “activation” value is 11.3% (inactive).

On to `OC(c1ccccc1)(c1ccccc1)C1CN2CCC1CC2` (stereo not given), for which the “activation” value was 18.5% (inactive).

Take `O=[N+]([O-])c1cc(I)c(O)c(I)c1`: the “activation” value was 4.82% (inactive).

`CC(=O)OC1CN2CCC1CC2` (stereo not given): the “activation” value is -2.87% (inactive).

Turning to `CCC1C(C)=NN=C(c2ccc(OC)c(OC)c2)c2cc(OC)c(OC)cc21` (stereo not given), the “activation” value was -2.3% (inactive).

As for `NCC[C@H](O)C(=O)N[C@@H]1C[C@H](N)[C@@H](O[C@H]2O[C@H](CN)[C@@H](O)[C@H](O)[C@H]2N)[C@H](O[C@@H]2O[C@H](CO)[C@@H](O)[C@H]2O)[C@H]1O`, the “activation” value was -6.55% [at 20.6 µM] (inactive).

`Cc1ccccc1-n1c(C)nc2ccccc2c1=O`: the “activation” value was -9.76% (inactive).

For the compound `CC1(C)S[C@@H]2[C@H](N)C(=O)N2[C@H]1C(=O)O`, the “activation” value was -11% [at 20.6 µM] (inactive).

As to `Clc1ccc(C(Cn2ccnc2)OCc2csc3c(Cl)cccc23)c(Cl)c1` (stereo not given), the Potency is 3.98 µM (active).

As to `CCC(N)Cc1c[nH]c2ccccc12` (stereo not given), the “activation” value is 21.1% (inactive).

For `O[C@H]1[C@H]2[C@H](O)CCCN2C[C@H]1O`, the “activation” value is -0.233% (inactive).

Turning to `COC([CH2][Hg])CNC(=O)c1ccccc1OCC(=O)O` (stereo not given), the “activation” value was -1.34% (inactive).
